Measurements taken from ChEMBL document CHEMBL3988442, “University of Dundee, Small-Polar-MMV Screening Library” (2021).
For some of these results: Entries with a potency or affinity are not part of this list.

Columns and labels:
Design in all cases: scale not given: direction of the effect not stated beside the values
[1] = biological target: Protein translocase subunit SecA (Escherichia coli (strain K12)) (UniProt P10408); assay: Assay to Identify E. coli SecA ATPase Inhibitors; format: functional; details: 30 µM
[2] = biological target: T1, Ubiquitin-activating enzyme e1, putative (Leishmania donovani (strain BPK282A1)) (UniProt E9BSI1); assay: Leishmania donovani Ubiquitin Activating Enzyme (LdE1); format: functional; details: 30 µM
T1 sequence (whole entry): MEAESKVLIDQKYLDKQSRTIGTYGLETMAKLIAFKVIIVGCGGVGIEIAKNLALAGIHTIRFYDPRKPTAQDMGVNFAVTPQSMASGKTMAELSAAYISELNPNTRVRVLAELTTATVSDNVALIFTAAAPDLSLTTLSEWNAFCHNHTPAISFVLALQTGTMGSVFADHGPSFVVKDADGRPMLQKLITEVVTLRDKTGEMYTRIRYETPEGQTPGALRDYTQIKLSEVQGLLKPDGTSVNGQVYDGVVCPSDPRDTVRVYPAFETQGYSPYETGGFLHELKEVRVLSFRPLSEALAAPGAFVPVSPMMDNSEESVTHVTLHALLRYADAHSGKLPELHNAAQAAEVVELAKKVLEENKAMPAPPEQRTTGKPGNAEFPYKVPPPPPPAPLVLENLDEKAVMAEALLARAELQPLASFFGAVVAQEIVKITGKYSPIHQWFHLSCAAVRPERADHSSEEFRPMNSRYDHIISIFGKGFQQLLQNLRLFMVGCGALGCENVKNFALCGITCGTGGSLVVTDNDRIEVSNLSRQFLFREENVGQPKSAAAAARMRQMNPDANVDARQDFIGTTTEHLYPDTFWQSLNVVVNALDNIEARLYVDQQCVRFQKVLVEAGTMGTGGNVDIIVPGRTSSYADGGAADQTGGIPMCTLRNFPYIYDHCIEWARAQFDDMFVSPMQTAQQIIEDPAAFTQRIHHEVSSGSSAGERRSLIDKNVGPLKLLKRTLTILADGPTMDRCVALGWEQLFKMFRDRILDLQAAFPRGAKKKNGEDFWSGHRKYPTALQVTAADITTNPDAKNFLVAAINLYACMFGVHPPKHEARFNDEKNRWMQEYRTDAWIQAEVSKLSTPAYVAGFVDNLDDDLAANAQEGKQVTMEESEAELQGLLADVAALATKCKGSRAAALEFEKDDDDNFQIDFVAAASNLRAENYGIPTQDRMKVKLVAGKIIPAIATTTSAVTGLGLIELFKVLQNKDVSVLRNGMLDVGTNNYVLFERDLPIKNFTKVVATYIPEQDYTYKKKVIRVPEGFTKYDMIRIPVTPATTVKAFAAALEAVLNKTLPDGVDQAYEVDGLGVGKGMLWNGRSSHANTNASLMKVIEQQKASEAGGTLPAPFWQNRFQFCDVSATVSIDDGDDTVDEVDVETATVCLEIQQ

[3] = biological target: AMP-activated protein kinase, AMPK (Homo sapiens) (UniProt P54646+O43741+P54619+Q9UGJ0+Q9Y478+Q13131+Q9UGI9); assay: AMP-dependent Kinase enzyme assay. An in vitro enzyme assay that detects ADP turnover that is directly proportional to AMPK activity. This uses naive AMPK that is activated during the assay with MK-8722; format: functional; details: 30 µM
[4] = biological target: Sialic acid-binding Ig-like lectin 9 (Homo sapiens) (UniProt Q9Y336); assay: Hs-Siglec9 ALPHAscreen SOP 20170721; details: 10 µM
Trypanosoma cruzi = assay: Trypanosoma cruzi phosphomannomutase and mannose-1-phosphate guanylyltransferase assay; format: functional; details: 10 µM
[5] = biological target: T2, Arginase-2, mitochondrial (Homo sapiens) (UniProt P78540); assay: in vitro enzyme assay to detect the production of urea directly proportional to the activity of Arginase II; format: functional; details: 33.3 µM; also: in the data most compounds retested in dose-response had high values
T2 sequence (whole entry): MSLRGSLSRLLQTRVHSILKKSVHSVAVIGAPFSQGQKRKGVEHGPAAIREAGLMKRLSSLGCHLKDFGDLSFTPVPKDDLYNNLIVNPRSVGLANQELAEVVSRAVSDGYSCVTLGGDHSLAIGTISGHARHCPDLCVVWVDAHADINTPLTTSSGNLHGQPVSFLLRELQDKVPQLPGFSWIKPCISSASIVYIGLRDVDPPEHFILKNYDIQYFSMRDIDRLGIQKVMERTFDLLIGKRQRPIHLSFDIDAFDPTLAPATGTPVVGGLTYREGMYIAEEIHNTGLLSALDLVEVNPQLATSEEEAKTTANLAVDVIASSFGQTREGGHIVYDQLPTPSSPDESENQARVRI

[6] = biological target: T3, Proteasome subunit beta (Trypanosoma cruzi) (UniProt O96673); assay: Trypanosoma cruzi proteasome chymotrypsin-like activity (TcProtChymo) assay.; also: in the data most compounds retested in dose-response had high values; format: functional; details: 9.37 µM
T3 sequence (whole entry): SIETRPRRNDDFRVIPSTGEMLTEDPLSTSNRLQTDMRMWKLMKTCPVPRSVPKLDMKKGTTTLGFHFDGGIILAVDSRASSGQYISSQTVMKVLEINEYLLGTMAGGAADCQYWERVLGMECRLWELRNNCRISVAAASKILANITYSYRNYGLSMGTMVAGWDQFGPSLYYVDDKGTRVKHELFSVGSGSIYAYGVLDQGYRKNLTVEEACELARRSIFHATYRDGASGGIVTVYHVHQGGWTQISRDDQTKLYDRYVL

Homo sapiens = organism: Homo sapiens; assay: To identify inhibition of the IFN signalling (Jak-Stat) pathway via expression of an eGFP reporter gene under the control of an IFN-stimulated response element (ISRE) containing MxA promoter.; format: functional; details: 30 µM
[7] = biological target: T4, Tyrosyl-tRNA synthetase, putative (Trypanosoma cruzi (strain CL Brener)) (UniProt Q4DSP6); assay: Trypanosoma cruzi tyrosyl tRNA synthetase (TcYRS) _High Tyrosine SOP; format: functional; details: 30 µM; also: in the data most compounds retested in dose-response had high values
T4 sequence (whole entry): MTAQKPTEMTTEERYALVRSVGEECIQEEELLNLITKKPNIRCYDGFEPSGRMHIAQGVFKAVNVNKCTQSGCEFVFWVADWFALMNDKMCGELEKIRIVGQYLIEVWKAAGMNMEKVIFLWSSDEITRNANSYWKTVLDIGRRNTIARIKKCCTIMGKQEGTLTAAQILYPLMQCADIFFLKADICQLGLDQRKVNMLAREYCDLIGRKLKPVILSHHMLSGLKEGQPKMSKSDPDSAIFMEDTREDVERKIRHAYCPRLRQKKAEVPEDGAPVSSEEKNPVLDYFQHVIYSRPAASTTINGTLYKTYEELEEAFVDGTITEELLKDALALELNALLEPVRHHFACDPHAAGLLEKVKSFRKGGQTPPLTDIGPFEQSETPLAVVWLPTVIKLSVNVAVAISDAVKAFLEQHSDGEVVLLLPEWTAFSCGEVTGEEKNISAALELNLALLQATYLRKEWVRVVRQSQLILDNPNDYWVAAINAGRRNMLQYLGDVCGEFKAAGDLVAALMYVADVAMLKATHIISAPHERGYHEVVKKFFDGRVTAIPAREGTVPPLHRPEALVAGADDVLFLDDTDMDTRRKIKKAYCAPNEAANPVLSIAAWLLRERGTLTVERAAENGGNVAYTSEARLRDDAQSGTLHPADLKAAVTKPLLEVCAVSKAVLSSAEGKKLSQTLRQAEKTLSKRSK

[8] = biological target: T4, Tyrosyl-tRNA synthetase, putative (Trypanosoma cruzi (strain CL Brener)); assay: Trypanosoma cruzi tyrosyl tRNA synthetase (TcYRS) SOP; format: functional; details: 30 µM
[9] = biological target: Chromo domain-containing protein 1 (Saccharomyces cerevisiae (strain ATCC 204508 / S288c) (Baker's yeast)) (UniProt P32657); assay: ScCHD-1 Enzyme Inhibition Assay; format: functional; details: 30 µM; also: in the data most compounds retested in dose-response had high values
Sequence of Chromo domain-containing protein 1 (Saccharomyces cerevisiae (strain ATCC 204508 / S288c) (Baker's yeast)) (P32657 whole entry, the tested form may be a part): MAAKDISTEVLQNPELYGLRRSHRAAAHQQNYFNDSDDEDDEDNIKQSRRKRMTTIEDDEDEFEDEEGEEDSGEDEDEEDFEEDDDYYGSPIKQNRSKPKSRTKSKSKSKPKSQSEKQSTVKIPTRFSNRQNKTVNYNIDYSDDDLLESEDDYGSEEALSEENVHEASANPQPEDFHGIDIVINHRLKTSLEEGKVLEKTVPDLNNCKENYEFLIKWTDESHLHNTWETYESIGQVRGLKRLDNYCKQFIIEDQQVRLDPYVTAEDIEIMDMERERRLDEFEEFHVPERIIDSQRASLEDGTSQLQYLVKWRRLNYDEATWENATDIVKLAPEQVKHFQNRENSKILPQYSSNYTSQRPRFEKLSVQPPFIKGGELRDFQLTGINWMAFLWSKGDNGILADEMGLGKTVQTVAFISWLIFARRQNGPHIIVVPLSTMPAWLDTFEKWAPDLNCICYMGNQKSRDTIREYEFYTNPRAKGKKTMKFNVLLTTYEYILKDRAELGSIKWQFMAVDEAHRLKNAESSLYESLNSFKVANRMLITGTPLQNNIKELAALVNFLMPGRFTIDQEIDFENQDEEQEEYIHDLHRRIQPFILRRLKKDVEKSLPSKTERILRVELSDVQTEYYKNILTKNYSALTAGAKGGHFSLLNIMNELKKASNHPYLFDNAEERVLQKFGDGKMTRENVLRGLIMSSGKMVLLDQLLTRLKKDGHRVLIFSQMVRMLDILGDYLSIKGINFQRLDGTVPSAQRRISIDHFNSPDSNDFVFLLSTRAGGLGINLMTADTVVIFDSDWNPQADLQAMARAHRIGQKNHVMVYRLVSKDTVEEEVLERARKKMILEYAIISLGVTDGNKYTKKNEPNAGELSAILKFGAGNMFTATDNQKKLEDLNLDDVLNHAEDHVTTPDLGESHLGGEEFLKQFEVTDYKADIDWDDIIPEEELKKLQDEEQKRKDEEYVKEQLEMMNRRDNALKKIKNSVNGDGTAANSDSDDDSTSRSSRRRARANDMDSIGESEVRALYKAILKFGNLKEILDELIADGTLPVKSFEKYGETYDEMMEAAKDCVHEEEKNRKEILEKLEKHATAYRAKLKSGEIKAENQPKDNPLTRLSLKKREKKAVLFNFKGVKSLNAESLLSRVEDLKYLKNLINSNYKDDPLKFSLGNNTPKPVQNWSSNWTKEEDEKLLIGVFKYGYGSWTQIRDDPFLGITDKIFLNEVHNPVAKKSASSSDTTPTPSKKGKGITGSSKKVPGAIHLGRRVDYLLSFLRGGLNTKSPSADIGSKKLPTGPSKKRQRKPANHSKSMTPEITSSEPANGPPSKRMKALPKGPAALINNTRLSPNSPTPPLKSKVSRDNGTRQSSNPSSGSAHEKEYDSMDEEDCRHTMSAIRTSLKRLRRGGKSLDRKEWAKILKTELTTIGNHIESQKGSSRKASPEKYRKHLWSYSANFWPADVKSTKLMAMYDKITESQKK

Sequence of Sialic acid-binding Ig-like lectin 9 (Homo sapiens) (Q9Y336 whole entry): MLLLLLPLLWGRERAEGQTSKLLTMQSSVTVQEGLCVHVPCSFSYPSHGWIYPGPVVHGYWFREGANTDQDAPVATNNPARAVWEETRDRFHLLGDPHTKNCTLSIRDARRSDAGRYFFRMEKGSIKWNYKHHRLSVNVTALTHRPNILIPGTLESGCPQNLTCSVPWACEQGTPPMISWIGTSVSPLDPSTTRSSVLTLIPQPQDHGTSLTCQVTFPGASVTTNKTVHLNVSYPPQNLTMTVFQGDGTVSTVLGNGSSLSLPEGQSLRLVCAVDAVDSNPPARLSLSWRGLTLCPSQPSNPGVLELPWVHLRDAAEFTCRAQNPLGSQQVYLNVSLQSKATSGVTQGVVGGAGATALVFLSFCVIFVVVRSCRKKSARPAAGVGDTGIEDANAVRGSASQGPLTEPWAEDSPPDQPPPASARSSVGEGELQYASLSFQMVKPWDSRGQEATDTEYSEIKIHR
Sequence of Protein translocase subunit SecA (Escherichia coli (strain K12)) (P10408 whole entry): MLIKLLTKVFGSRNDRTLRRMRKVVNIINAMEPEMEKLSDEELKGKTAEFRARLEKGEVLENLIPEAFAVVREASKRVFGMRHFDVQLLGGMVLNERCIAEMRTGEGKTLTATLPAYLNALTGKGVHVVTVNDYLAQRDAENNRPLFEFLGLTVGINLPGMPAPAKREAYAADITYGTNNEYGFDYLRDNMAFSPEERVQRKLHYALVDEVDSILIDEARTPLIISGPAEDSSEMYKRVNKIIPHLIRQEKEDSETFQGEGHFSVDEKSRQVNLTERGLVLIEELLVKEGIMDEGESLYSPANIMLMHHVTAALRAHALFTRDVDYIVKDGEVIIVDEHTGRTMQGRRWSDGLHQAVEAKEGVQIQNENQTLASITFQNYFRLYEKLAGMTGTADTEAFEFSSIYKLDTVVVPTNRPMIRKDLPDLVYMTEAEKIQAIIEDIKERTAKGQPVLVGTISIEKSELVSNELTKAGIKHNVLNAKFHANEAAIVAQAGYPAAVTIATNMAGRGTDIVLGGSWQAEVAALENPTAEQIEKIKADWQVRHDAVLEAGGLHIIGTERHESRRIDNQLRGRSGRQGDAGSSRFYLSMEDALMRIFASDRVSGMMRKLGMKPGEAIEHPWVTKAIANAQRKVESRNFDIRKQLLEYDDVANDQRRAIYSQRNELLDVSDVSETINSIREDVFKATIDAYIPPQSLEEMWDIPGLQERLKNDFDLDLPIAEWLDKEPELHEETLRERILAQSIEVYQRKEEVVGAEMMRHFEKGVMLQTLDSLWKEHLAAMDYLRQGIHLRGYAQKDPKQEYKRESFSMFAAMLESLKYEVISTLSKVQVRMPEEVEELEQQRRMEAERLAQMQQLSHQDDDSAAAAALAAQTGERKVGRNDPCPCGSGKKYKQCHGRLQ

Row | SMILES | Percent Effect [1] [%] | Percent Effect [2] [%] | Percent Effect [3] [%] | Percent Effect [4] [%] | Percent Effect (Trypanosoma cruzi) [%] | Percent Effect [5] [%] | Percent Effect [6] [%] | Percent Effect (Homo sapiens) [%] | Percent Effect [7] [%] | Percent Effect [8] [%] | Percent Effect [9] [%]
1 | CN(Cc1cccnc1)CC1CCCN1c1cccnn1 (configuration not stated) | 4.47 | 18.2 | -2.81 | -14.9 | -5.58 | 0.21 | 13.7 | 27.4 | 7.62 | 18.8 | -18.6
2 | Cc1nc(CN2CCC(CNC(=O)Nc3ccccn3)CC2)oc1C | -6.4 | 2.7 | -0.75 | -0.537 | -1.27 | -0.744 | -1.46 | -2.29 | 4.3 | 11.1 | -2.16
3 | CCc1nnc(CN2CCN(C(=O)c3ccccn3)CC2)o1 | 0.554 | 10.4 | 1.99 | -1.91 | -0.881 | 6.53 | 4.45 | 24.1 | 5.71 | 9.41 | -20.1
4 | COC1CCCN(C(=O)Nc2nc(C)n(C)n2)C1 (configuration not stated) | -4.33 | 8 | -6.08 | 5.49 | 1.27 | 1.56 | 11.2 | 14.3 | 6.01 | 6.17 | -6.37
5 | NC(=O)CSCC(=O)N1CCc2cc(Cl)cc(Cl)c2C1 | -5.75 | 15.6 | 4.28 | 36.8 | 6.98 | -57.9 | 9.15 | -7.69 | 3.23 | 8.64 | -8.22
6 | CNC(=O)Cn1cc(C#N)c(=O)c2cc(Br)ccc21 | -5.47 | 13.3 | -4.43 | 16.9 | 7.3 | 7.29 | 15.2 | 9.36 | 3.83 | 13.6 | 38.7
7 | CC(=O)NCC(=O)N1Cc2nccn2CC(Cn2cccn2)C1 (configuration not stated) | -2.33 | -2.7 | 5.56 | -2.67 | -5.38 | 1.59 | 18.6 | 3.41 | 5.41 | 7.69 | -0.528
8 | CNc1cc(C2CCCN2Cc2ccccc2OCC(=O)O)ccn1 (configuration not stated) | -3.95 | 1.35 | 11.6 | 2.57 | -3.16 | 0.232 | 2.34 | 4.49 | 5.38 | 9.09 | -8.55
9 | Cc1c(Br)cccc1C(=O)NC(C)CN1CCCC1=O (configuration not stated) | -3.78 | 2.74 | -2.6 | -6.12 | -2.35 | 0.909 | 7.1 | 10 | 1.07 | 5 | -5.51
10 | CC(C)c1nnc2n1CCN(C(=O)c1ccc(OCC(N)=O)cc1)C2 | -8.09 | 18.2 | -2.69 | -4.74 | 4.41 | -1.9 | 9.62 | 4.02 | 6.67 | 11.8 | -16.8
11 | CN1CCN(Cc2cn3c(n2)CN(C(=O)N2CCOCC2)CC3)CC1 | -6.56 | 5.2 | 1.33 | 22.1 | 3.25 | -5.52 | 0.499 | -12.5 | 4.3 | 11.1 | 0.336
12 | CC(C)CNC(=O)Nc1ccc(CN2CCOC2=O)cc1 | -6.23 | -15.3 | -5.54 | 6.22 | -2.23 | 0.442 | 12.8 | 25.7 | -7.37 | -25.6 | -1.07
13 | Cc1csc(N2CCN(CCc3ccccn3)CC2C)n1 (configuration not stated) | -0.657 | 8.22 | -7.28 | 9.14 | 6.07 | -3.64 | 4.79 | 17.9 | 4.3 | 5 | -1.43
14 | CCCc1nc(C(=O)N2CCCn3nc(CCC(=O)O)cc3C2)cs1 | -7.52 | 5.41 | 2.34 | 4.25 | 1.54 | 2.38 | 11 | 3.31 | 3.7 | 9.76 | -5.37
15 | O=C1CC(c2cccnc2)C2(CCN(C(=O)c3ccncc3)CC2)N1 (configuration not stated) | -4.11 | 10.8 | 2.03 | -3.18 | 3.81 | -4.78 | 17.9 | -0.901 | 4.32 | 15.4 | 1.46
16 | Cc1cc2c(=O)n3c(nc2s1)CCN(C(=O)c1scnc1C)CC3 | -1.99 | 9.46 | 9.3 | 2.42 | -1.58 | -5.34 | 7.49 | -18 | -1.07 | 11.7 | -8.95
17 | CC1=N[C@@]2(CC[C@@H]3CN(S(=O)(=O)N(C)C)C[C@@H]32)C(=O)N1CC(C)C | 1.29 | 8.11 | 2.53 | -13.6 | -6.75 | 4.78 | 13.3 | 6.52 | 5.41 | 10.3 | -5.11
